KCNH2 3.1 block = KCNH2 3.1 (human) potassium channel inhibition; U2OS KCNH2 3.1, thallium flux FluxOr; stronger effect = lower value; activity change, % (tested at about 1.8 µM); hit rate 0.95% among 340,000; AID 720553;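 active = maximum activity change below -70%; inconclusive = maximum activity change from -70% to -50%; inactive = maximum activity change above -50%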;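 also: thallium influx rate constant from kinetic fluorescence after stimulation buffer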
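Thallium flux via FluxOr fluorescence (Red40 quencher, 45 min loading) in U2OS cells virally expressing the KCNH2 3.1 isoform (1.77 x 10^8 /mL virus, overnight at 37 C). Rate constants from 2-min kinetic reads post-stimulation, normalised to positive and negative controls.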
hERG WT inh = KCNH2 (human, wildtype) channel inhibition; Q12809; U2OS, BacMam KCNH2, thallium flux FluxOr; stronger effect = lower value; hit rate 0.37% among 340,000; AID 720551; activity change, % at 1.84 µM;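 active = maximum activity change below -70%; inconclusive = maximum activity change between -70% and -50%; inactive = maximum activity change above -50%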
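U2OS cells were transduced with wild-type KCNH2 virus (2.03 x 10^8 / mL) for 4 h at room temperature, then cultured overnight at 37 C. Thallium flux was read with FluxOr dye. Rate constants were normalized to DMSO controls.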
USP1 inh = blocks the human USP1/UAF1 deubiquitinase complex; recombinant USP1/UAF1, Ub-Rhodamine cleavage fluorescence; Potency, µM (doses to about 57.1 µM), for inactives: at the top dose activity change, negative = inhibition, actives largely listed as inhibitors; hit rate 0.23% among 390,000; AID 743255; active = well fitted inhibition curve with a large enough effect; inconclusive = small, poorly fitted or top-dose-only effect; inactive = no such curve, though single readings can be large or run the other way; also: potency is read from the fitted curve at half-maximal effect; nearly all actives have a fitted effect of over 60% in size
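1 nM enzyme complex + cpd, 15 min RT; start with Ub-Rho 150nM final; kinetic fluorescence ex 480/em 540, 6 reads q60 s. Buffer 50mM HEPES pH 7.8, 0.5mM EDTA, 0.1 mg/ml BSA, 1mM TCEP, 0.01% Tween-20.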
Giardia killer = Giardia lamblia killing; Giardia lamblia trophozoite viability; AID 540267; hit rate 0.15% among 340,000; activity change, % at 7.66 µM, hits read low; in the data active = activity change below about -80%; inconclusive = between about -30% and that limit;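 also: parasites exposed to compound for two days anaerobically before the ATP read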
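Media and compound were dispensed first, then trophozoites at 100 cells/well; plates sat 48 hrs at 37 deg C without oxygen before ATP luminescence reagent was added and read after 15-30 min at room temperature.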
FBPA coupling cs = inhibits coupling enzyme system, counter-screen for aldolase hits; coupling enzyme system counterscreen, AmpLite Red fluorescence; activity change, negative = inhibition, % at 58.2 µM, hits read low; hit rate 0.67% among 290,000; AID 2472; in the data active = activity change below about -30%
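Compounds tested against the coupling enzymes alone at 57.5 uM final; readout was AmpLite Red fluorescence (525/598 nm) after 20 min at RT.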
* marks the source's active call; other numbers are inactive results; ? = inconclusive; · = not tested or not shown. Shown are actives, neighbours in structure and some others; about 1.7% of the full set was active somewhere. % is scaled to controls: 0 for no effect and ±100 for the full control effect.

SMILES	KCNH2 3.1 block	hERG WT inh	USP1 inh	Giardia killer	FBPA coupling cs
COc1ccc(-n2c(/C=C/c3ccc(O)cc3)nc3ccccc3c2=O)cc1	-22	-93*	-19%	-23	0
C=CC[C@]1(O)CC[C@H]2[C@@H]3CCC4=CC(=O)CCC4=C3C=C[C@@]21C	·	·	·	·	-5
O=C(c1cc(F)ccc1F)C1CCCN(CCCc2ccccc2)C1 (centres undefined)	-101*	4	-4%	-8	5
CCOC(=O)c1cccc(C2=C(CNC(C)=O)[C@H]3CC[C@@H](C2)N3Cc2ccccc2)c1	-3	23	0%	·	·
O=C(CCCN1CCC2(CC1)C(=O)NCN2c1ccccc1)c1ccc(F)cc1	-81*	-38	-11%	7	2
CS(=O)(=O)c1ccc(C2=C(CNC(=O)c3cccs3)[C@H]3CC[C@@H](C2)N3CCOc2ccccc2)cc1	-94*	-103*	-6%	·	·
COc1ccc(N2C(=O)NC(=O)/C(=C\c3ccc([N+](=O)[O-])s3)C2=O)cc1	3	6	16µM*	-5	-12
COc1ccc(OCC(=O)N2CCN(C(C)C)CC2)cc1	-4	4	7%	26	0
CC1[C@H]2Cc3ccc(O)cc3[C@]1(C)CCN2CCc1ccccc1 (some centres undefined)	-13	24	-14%	-1	·
Cc1cc(C)cc(N2C(=O)/C(=C\c3ccc(N4CCN(C)CC4)o3)C(=O)NC2=S)c1	-15	1	32µM*	-8	0
COc1cc2c(cc1O)[C@H]1Cc3ccc(OC)c(O)c3CN1CC2	·	·	·	·	-38*
Nc1c(C(=O)NCCCc2ccccc2)c2nc3ccccc3nc2n1Cc1cccs1	-2	-10	?	-2	-51*
C[C@@]12CCC3C(CCC4=CC(=O)CC[C@]43C)C1CCC2O (some centres undefined)	·	·	·	·	7
Cc1occc1C(=O)Nc1ccccc1	·	·	·	·	-2
OCC(Br)(Br)Br	·	·	·	·	3
C[C@@H]1O[C@@H](O[C@H]2CC[C@@H](O[C@H]3[C@H](O)C[C@H](c4ccc5c(c4O)C(=O)C4=C(C5=O)[C@@]5(O)C(=O)C[C@](C)(O[C@H]6CC[C@H](O[C@H]7C=CC(=O)[C@H](C)O7)[C@H](C)O6)C[C@@]5(O)C=C4)O[C@@H]3C)O[C@H]2C)C=CC1=O	·	·	·	·	-74*
Cc1ccc(C(c2nnnn2Cc2ccccc2)N2CC=C(c3ccc(F)cc3)CC2)cc1 (centres undefined)	17	17	?	-90*	0
COc1cccc(C(=O)C2CCCN(Cc3ccc(F)cc3)C2)c1 (centres undefined)	-33	18	-22%	-11	0
CCn1c(O)c(/C=N/NC(=O)c2ccccc2)c(=O)[nH]c1=S	-3	1	-21%	2	-1
C[C@H]1CO1	·	·	·	·	1
CCCCNC(=O)c1c(N)n(Cc2ccc3c(c2)OCO3)c2nc3ccccc3nc12	1	-8	28µM*	-6	-13
CC1=C2C(=O)C3C(CC=C4C[C@@H](O)CC[C@@]43C)[C@@H]2CC[C@]12O[C@@H]1C[C@H](C)CN[C@H]1C2C (some centres undefined)	·	·	·	·	0
CN1CCc2cc3c(c4c2[C@H]1Cc1ccccc1-4)OCO3	·	·	·	·	-33*
COc1ccc(CN(CCc2c[nH]c3ccccc23)Cc2ccc(OC)cc2)cc1	-106*	-43	-17%	1	·
COc1ccc(CN2CCCC(C(=O)c3ccc(Cl)cc3)C2)c(O)c1 (centres undefined)	-72*	-31	-1%	33	0
CCC1OC2(C)C(O)C(/C=C/C=C/C=C/c3oc(=O)cc(OC)c3C)OC1(C)C2OC(C)=O (centres undefined)	·	·	·	·	2
CS(=O)(=O)c1ccc(C2=C(CNC(=O)c3nccs3)[C@H]3CC[C@@H](C2)N3CCOc2ccccc2)cc1	-78*	?	-10%	·	·
O=C(Oc1ccccc1)N1CCC[C@@]2(CCN(Cc3cc(C(F)(F)F)cc(C(F)(F)F)c3)C2)C1	·	·	·	·	-1
CS(=O)(=O)c1ccc(C2=C(CNC(=O)c3cccnc3)[C@H]3CC[C@@H](C2)N3Cc2ccco2)cc1	-23	-13	-31%	·	·
O=C(O)Cc1cccnc1C(=O)O	·	·	·	·	-68*

From PubChem
